Hits are enriched below; roughly 2.2% of the tested compounds scored in any of these assays.
Pin1 inhibitor: inhibitors of human Pin1; Q13526; Pin1 FP peptide displacement, HiFluor488, 10 min; Potency, µM (highest dose often 115 µM), without a hit: top-dose activity, negative = inhibition, most hits filed as inhibitors; 390,000 tested, 0.009% active; AID 504891; active = well fitted inhibition curve with a large enough effect in the polarisation, with a control signal flat, not every such curve was filed as active; inconclusive = small, poorly fitted or top-dose-only effect, or effect the other way, or a change in a side signal; inactive = no such curve, though single readings can be large or run the other way; the % refers to the polarisation; also: % is scaled to controls: 0 for no effect and ±100 for the full control effect
Target sequence (Q13526 whole entry, looked up): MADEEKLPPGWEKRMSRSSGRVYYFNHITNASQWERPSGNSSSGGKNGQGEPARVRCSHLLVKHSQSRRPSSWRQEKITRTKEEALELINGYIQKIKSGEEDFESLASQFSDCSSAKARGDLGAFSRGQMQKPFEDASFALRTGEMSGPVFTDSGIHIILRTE
Nrf2 inh: inhibitors of Nrf2 signaling; Potency, µM (doses to about 46 µM), inactives show top-dose activity change, negative = inhibition, usual class: inhibitors; A549 ARE-Fluc reporter, luciferase luminescence, 18-24 h; 360,000 tested, 2.1% active; also: % is scaled to controls: 0 for no effect and ±100 for the full control effect; nearly all actives have a fitted effect of over 60% in size
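In this cell-based qHTS, ARE-driven firefly luciferase in A549 cells reports Nrf2 activity; the luminescent signal after BugLite lysis is the measured value, with a prior CellTiter-Fluor read for cell health.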
A549 tox: kills or reduces viability of A549 cells in Nrf2 counter-screen | AID 504648 | A549 ARE-Fluc cells, CellTiter-Fluor viability, 18-24 h | 390,000 tested, 0.16% active | Potency, µM (top dose mostly 46 µM), inactives show top-dose activity change, negative = cytotoxicity, usual class: inhibitors; also: % is scaled to controls: 0 for no effect and ±100 for the full control effect
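A549 ARE_Fluc cells in 5% FBS OPTI-MEM were exposed to compounds in concentration-response for 18-24 h at 37 deg C. Viability was read by CellTiter-Fluor fluorescence (Ex 405/Em 525) after 30 min, before the luciferase read.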
Nrf2 activator: activates Nrf2 signaling; AREc32 ARE-luciferase reporter (MCF7-derived line), luminescence, 24 h; Potency, µM (series often up to 46.1 µM), without a hit: top-dose activation, usual class: activators; 410,000 tested, 0.31% active; also: % of control where 0% means no effect; nearly all actives have a fitted effect of over 65% in size
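Reporter line AREc32 (ARE-Fluc), seeded overnight in OPTI-MEM with 5% FBS; compound pin-transferred, 24 hr at 37 deg C, 5% CO2; luminescent read-out.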
Numbers without * were called inactive; ? = inconclusive; nt = no result given; ! = not active in a repeat. Unless noted, calls follow the shape of the dose curve; as a rule, active = well fitted curve in the direction sought with a large enough effect; inconclusive = small, poorly fitted or top-dose-only effect, or another doubt; inactive = no such curve, though single readings can be large; an effect the other way counts as inactive or inconclusive. Potency is read from the fitted curve at half-maximal effect.

SMILES	Pin1 inhibitor	Nrf2 inh	A549 tox	Nrf2 activator
O=C1Nc2ccccc2/C1=C/c1cnc[nH]1	1%	7.3µM*	6%	4%
NC(=O)c1cccn(Cc2ccc(C(F)(F)F)cc2)c1=O	8%	16µM*	-3%	3%
CCOc1ccc(-n2nc3c(=S)[nH]nc(C)c3c2C)cc1	31%	-24%	-4%	0%
CC(C)(C)c1ccc(C(=O)NC(=S)Nn2cnnc2)cc1	1%	?	-6%	0%
CCOc1ccc(CCNC(=O)c2cc3c(-c4ccc(OC)c(OC)c4)nn(C)c3s2)cc1OCC	19%	13µM*	-9%	-1%
Cc1ccc(NC(=O)NCc2ccc3c(c2)CCN3C(=O)c2ccccc2)c(Cl)c1	?	nt	-2%	0%
COC(=O)C1=C(c2cc3ccccc3s2)C[C@@H]2CC[C@H]1N2C(=O)N1CCC(C)CC1	-6%	26µM*	-9%	0%
COc1ccc(C(=O)Nc2ccc(S(=O)(=O)N(Cc3ccccc3)c3ccccc3)cc2)cc1	17%	7.3µM*	-1%	1%
COc1ccc2c(c1)/C(=C/c1cnc[nH]1)C(=O)N2	-1%	18µM*	?	-2%
CN(C)C(=O)Oc1cccc([N+](C)(C)C)c1	-8%	6.5µM*!	-1%	1%
CCOC(=O)c1ccc(-[n+]2c(-c3ccccc3)cc(-c3ccccc3)cc2-c2ccccc2)cc1	2%	-24%	-1%	0%
Cn1c(=O)oc2cc(S(=O)(=O)N3CCCC(C(=O)N4CCN(c5cccc(Cl)c5)CC4)C3)ccc21 (centres undefined)	-5%	18µM*	0%	-1%
COC(=O)C1=C(c2cc3ccccc3s2)C[C@@H]2CC[C@H]1N2C(=O)NCC1CC1	4%	18µM*	-15%	1%
Nc1c(C(=O)Nc2ccc(Br)cc2F)sc2nc3c(cc12)N1CCC3CC1	0%	-2%	10%	1%
COc1cccc(N2CCN(c3c4c(nc5nncn35)CCC4)CC2)c1	-7%	16µM*	-16%	0%
Cc1c2ccncc2c(C)c2c1[nH]c1ccccc12	-3%	7.3µM*	?	5%
COc1cc(OC)c(/C=C2\C(=O)Nc3ccccc32)c(OC)c1	18%	?	-19%	12%
Nc1c(C(=O)Nc2cccc(F)c2)sc2nc(-c3cccs3)ccc12	?	-6%	1%	4%
c1ccc(-c2nn(-c3ccccc3)[n+](-c3ccccc3)n2)cc1	-16%	21µM*	-7%	0%
CC(c1ccccc1)[n+]1ccccc1 (centres undefined)	1%	18µM*	-3%	-1%
Cc1oc(-c2cccc(Cl)c2)nc1CN1CCC(C(=O)NCCCN2CCN(c3ccc(F)cc3)CC2)CC1	-4%	?	11%	6%
Cc1cccc(Cn2c(=O)n(Cc3ccc(C(=O)NC4CCN(Cc5ccccc5)CC4)cc3)c(=O)c3ccccc32)c1	56%	18%	0%	-1%
Cc1c(P(=S)(c2ccccc2)c2ccccc2)[n+]2ccccc2n1CCc1ccccc1	-8%	?	-27%	0%
Cc1cccc(C(=O)Nc2ccc(C(=O)OCc3cc(=O)n4nc(C5CC5)sc4n3)cc2)c1	39%	nt	0%	0%
Cc1cccc(Oc2nc3c(C)cccn3c(=O)c2/C=C(\C#N)c2nc3ccccc3s2)c1	?	5%	-16%	4%
SMILES	Pin1 inhibitor	Nrf2 inh	A549 tox	Nrf2 activator
O=[N+]([O-])c1ccc(C(c2ccc([N+](=O)[O-])cc2)c2ccc([N+](=O)[O-])cc2)cc1	?	23µM*	-24%	6%
Cc1cccc(C2=NCC(=O)N(CC(=O)NCc3ccco3)c3sc4c(c32)CCCC4)c1	?	?	-19%	0%
CC(=O)c1cn(CCCOc2ccccc2)c2ccccc12	-1%	21µM*	-15%	6%
O=C(O)COc1ccc(Br)cc1C(c1c(C(=O)O)[nH]c2ccccc12)c1c(C(=O)O)[nH]c2ccccc12	?	1%	-6%	-1%
O=C(C1CCCN(S(=O)(=O)c2cccc3nsnc23)C1)N1CCN(c2cccc(Cl)c2)CC1 (centres undefined)	?	21µM*	-16%	0%
COc1ccc(-n2c(/C=C\c3ccccc3F)nc3ccccc3c2=O)c(OC)c1	-6%	nt	-3%	2%
CCOc1cccc(=NC2CCCCC2)c2c(C)n(C)c(C)c12	0%	16µM*	?	7%
C=CCn1c(O)c(C(CC)=NCc2cccnc2)c(=O)[nH]c1=O	?	6%	7%	3%
COc1ccc(C2=NCC(=O)N(CC(=O)NCc3ccco3)c3sc4c(c32)CCCC4)cc1	?	21µM*	?	6%
Cc1nn(-c2nccs2)c2c1C(=O)CC(C)(C)C2Br (centres undefined)	2%	?	4%	3%
CCCC1=Nc2cc(C(=O)NCCc3ccc(OC)cc3OC)ccc2Sc2ccccc21	17%	18µM*	7%	0%
COC(=O)C1=C(C(=O)OC)C2OC1c1cc3ccccc3cc12	-4%	21µM*	-15%	-3%
O=C1/C(=C/c2ccccc2)C[C@@]2(O)[C@H]3Cc4ccc(O)c5c4[C@@]2(CCN3CC2CC2)C1O5 (some centres undefined)	-2%	12µM*	?	-4%
c1nc2nc3c(c(N4CCNCC4)n2n1)CCCC3	-2%	3%	2%	0%
Nc1c(C(=O)OCc2ccccc2)c2nc3ccccc3nc2n1Cc1cccs1	29%	23µM*	?	9%
Cc1ccc(Cn2c(=O)n(CCCCC(=O)NCc3ccccc3Cl)c(=O)c3ccccc32)cc1	11%	?	-9%	-2%
Cc1ccc(N2CCN(C(=O)C3CCC(CNS(=O)(=O)c4ccc(Br)s4)CC3)CC2C)cc1 (centres undefined)	6%	9.2µM*	1%	4%
O=C1c2ccccc2-c2cccc3cccc1c23	?	22%	5%	?
Cn1nc(-c2ccc(OCC(=O)N3CCN(Cc4ccccc4)CC3)cc2)c2ccccc2c1=O	?	18µM*	?	3%
COc1ccc(-n2c(/C=C3\C(=O)Nc4ccccc43)nc3ccccc3c2=O)cc1	-6%	-27%	?	0%
CCC(C)OC(=O)c1c(N)n(Cc2cccs2)c2nc3ccccc3nc12 (centres undefined)	5%	?	?	-1%
COC(=O)C1=C(c2ccc(Cl)c(C(F)(F)F)c2)C[C@@H]2CC[C@H]1N2C(=O)N1CCC(O)(c2ccc(Cl)cc2)CC1	8%	23µM*	?	0%
CC(C)Nc1ccc(Nc2ccccc2)cc1	-4%	-23%	0%	3%
CSc1nn(-c2ccc(C(=O)OCC(=O)NC(=O)NC(C)C)cc2)c(=S)s1	24%	-13%	1%	1%
CCOc1ccc(NC(=O)c2ccc(NC(=O)COC(=O)Cc3ccccc3)cc2)cc1	9%	?	8%	2%
O=C(Nc1ccc(Oc2ccc(Cl)cc2)c(Cl)c1)c1cc(I)cc(I)c1O	?	?	?	0%
